Only some compounds are listed: those with a hit (about 0.59% of all), similar ones and a draw of the others.
LDHA block: LDHA (human) enzyme inhibition. P00338. purified LDHA, NADH/diaphorase-resazurin fluorescence; stronger effect = lower value. activity change, % (values are at about 110 or 230 µM). 0.15% of 480,000 active. AID 1347041; in the data active means activity change below about -30%; inconclusive means mostly about -25% to -30%;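 further: plate controls were DMSO wells for no effect and wells without enzyme for full effect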
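LDH5 2 nM; NADH 0.06 mM, pyruvate 0.2 mM; 200 mM Tris pH 7.4, EDTA, Tween-20; 5 min RT. Detection: diaphorase 0.133 mg/mL + resazurin 37 µM, fluorescence ex540/em590 at 0 and 20 min; normalized to enzyme-free and DMSO wells.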
Vif-A3F inh: Vif-A3F binding inhibition | HeLa A3F-eYFP + Vif (tagged APOBEC3F with the HIV-1 protein that degrades it), YFP fluorescence increase | 0.2% of 390,000 active | Potency, µM (series often up to 46.1 µM), inactives show top-dose activity, negative = active | AID 602313; further: potency means the concentration at half of the fitted maximal effect; % of control where 0% means no effect; nearly all actives have a fitted effect of over 65% in size
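HeLa cells stably expressing A3F-eYFP plus Vif, plated and incubated overnight at 37 deg C, then exposed to compounds overnight at 37 deg C. Blocked degradation read as raised yellow fluorescence (Ex 488/Em 500-530).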
PTHR1 agonist: activates the human parathyroid hormone receptor PTHR1; HEK293 GP2 PTHR1 cells, GloSensor cAMP luminescence, 1 h; Q03431; Potency, µM (titrated, usually from 115 µM), for the others: at the top dose activation, actives largely listed as activators; 0.075% of 410,000 active; further: potency means the concentration at half of the fitted maximal effect; nearly all actives have a fitted effect of over 55% in size
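HEK-293-derived GP2 cells expressing PTHR1 and a GloSensor cAMP reporter, 3,000/well, plated overnight, given luciferin plus IBMX (each 0.5 mM as added) for 1 h at 37 °C, then compound for 1 h at 37 °C. Luminescence was read after 15 min at room temperature.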
Vif-A3G inh: inhibitors of Vif-APOBEC3G interaction; HeLa A3G-eYFP + Vif (tagged APOBEC3G with the HIV-1 protein that degrades it), YFP fluorescence, overnight; AID 602310; 0.076% of 410,000 active; Q9HC16; Potency, µM (highest dose often 46.1 µM), for inactives: at the highest dose activity, negative = active, most hits filed as inhibitors; further: potency means the concentration at half of the fitted maximal effect; on the % scale 0 is the no-effect control and ±100 the full control effect; nearly all actives have a fitted effect of over 60% in size
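HeLa cells stably expressing Vif and C-terminally eYFP-tagged A3G, seeded overnight at 37 deg C, then exposed to compound by pintool overnight at 37 deg C. Rise in yellow fluorescence (Ex 488/Em 500-530, Acumen) marks blocked Vif-driven A3G degradation.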
PINK1 modulator: PINK1 expression modulation; Potency, µM (highest dose often 76.6 µM), for the others: at the top dose activation (PINK1 increase), actives largely listed as activators; 0.2% of 410,000 active; PINK1 immunofluorescence, high-content cytometry, 24 h; AID 624263; active means well fitted activation curve with a large enough effect; inconclusive means small, poorly fitted or top-dose-only effect; cell line not stated here; further: potency means the concentration at half of the fitted maximal effect; % of control where 0% means no effect; nearly all actives have a fitted effect of over 65% in size
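Fluorescence from anti-PINK1 antibody, together with nuclear and cell stains, was scanned on a laser-scanning cytometer. Before staining, stable-line cells were incubated 24 hours with compounds at 5 concentrations; primary antibody 12 h at 10 degrees C.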
mIDH1 inhibitor: inhibitors of human mutant IDH1 R132H; O75874; IDH1-R132H enzyme, NADPH consumption, diaphorase/resazurin fluorescence; Potency, µM (top dose mostly 76.6 µM), inactives show at the highest dose activity change, negative = inhibition, hits mostly inhibitors; 0.093% of 390,000 active; further: potency means the concentration at half of the fitted maximal effect; on the % scale 0 is the no-effect control and ±100 the full control effect; nearly all actives have a fitted effect of over 65% in size
Target sequence (O75874 whole entry R132H, stated change not applied): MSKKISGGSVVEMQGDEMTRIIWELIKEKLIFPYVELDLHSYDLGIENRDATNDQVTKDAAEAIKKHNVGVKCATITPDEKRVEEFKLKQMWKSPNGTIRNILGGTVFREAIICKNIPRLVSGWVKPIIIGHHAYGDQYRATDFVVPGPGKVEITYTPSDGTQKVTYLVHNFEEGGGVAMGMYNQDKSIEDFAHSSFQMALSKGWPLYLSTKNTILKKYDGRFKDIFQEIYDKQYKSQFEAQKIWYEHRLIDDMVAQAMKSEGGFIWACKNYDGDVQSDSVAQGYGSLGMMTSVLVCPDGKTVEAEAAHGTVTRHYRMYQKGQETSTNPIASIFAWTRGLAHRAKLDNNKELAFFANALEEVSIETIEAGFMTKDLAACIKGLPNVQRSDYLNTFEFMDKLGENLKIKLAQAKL
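IDH1-R132H (0.5 ug/mL) preincubated 30 min with compound, then NADPH (0.016 mM) and alpha-KG (2 mM) added; 80 min at RT, pH 7.5. Remaining NADPH coupled via diaphorase/resazurin to fluorescence (540/590 nm); concentration-response curves normalized to no-enzyme control.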
IDH1 autofl: interferes with resorufin fluorescence in IDH1 counter-screen | AID 623980 | shares compounds with mIDH1 inhibitor | 750 tested, under 10 active | Resorufin detection reagent fluorescence interference, cell-free | inhibition of signal, % at 51.2 µM;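 further: 0% = wells with normal resorufin and full inhibition = wells lacking resorufin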
WT IDH1 inh: wild-type IDH1 (human) inhibition counterscreen. shares compounds with mIDH1 inhibitor. WT IDH1 enzyme, NADPH diaphorase/resazurin fluorescence. Potency, µM (top dose mostly 115 µM), inactives show top-dose activity change, negative = inhibition, most hits filed as inhibitors. 9% of 750 active. AID 623995;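 further: potency means the concentration at half of the fitted maximal effect; 0% = full WT IDH1 enzyme control and full inhibition = no enzyme wells; nearly all actives have a fitted effect of over 55% in size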
Target sequence (O75874 whole entry, looked up): as the sequence (O75874 whole entry R132H, stated change not applied) above, with H132R counted along it
IDH1 R132H conf: inhibits human mutant IDH1 enzyme in cherrypick confirmation. shares compounds with mIDH1 inhibitor. IDH1 R132H enzyme, NADPH diaphorase/resazurin fluorescence. Potency, µM (highest dose often 76.6 µM), inactives show at the highest dose activity change, negative = inhibition, actives largely listed as inhibitors. 83% of 750 active; further: potency means the concentration at half of the fitted maximal effect; nearly all actives have a fitted effect of over 50% in size
The depositor's hits bear a star; i = inactive; ? = inconclusive; · = not tested or not shown; [ ] = remark or other dose. Unless noted, the call rests on the fitted dose curve; in most records, active means well fitted curve in the direction sought with a large enough effect; inconclusive means small, poorly fitted or top-dose-only effect, or another doubt; inactive means no such curve, though single readings can be large; an effect the other way counts as inactive or inconclusive.

SMILES	LDHA block	Vif-A3F inh	PTHR1 agonist	Vif-A3G inh	PINK1 modulator	mIDH1 inhibitor	IDH1 autofl	WT IDH1 inh	IDH1 R132H conf
O=C1NC(=O)N(Cc2ccc(F)cc2)C(=O)/C1=C/c1cccs1	-8	?	-26%	-16%	-1%	0%	·	·	·
COc1cccc(CNCCc2ccc(Cl)cc2)c1	-4	·	·	·	·	·	·	·	·
CCC(C)N1C(=O)/C(=C\c2ccc(N3CCCCCC3)cc2)C(=O)NC1=S (stereo unspecified)	-2	22µM*	-34%	-1%	-1%	-1%	·	·	·
C=C1C(=O)O[C@@H]2C[C@@H](C)[C@@H]3C=CC(=O)[C@@]3(C)[C@@H](OC(=O)CC(=O)O[C@H]3[C@@H]4C(=C)C(=O)O[C@@H]4C[C@@H](C)[C@@H]4C=CC(=O)[C@]43C)[C@H]12	3	-1%	-53%	?	5%	?	9	-10%	?
Cc1nn(-c2ccccc2)c2c1C(c1ccc(F)cc1F)C(C#N)=C(N)O2 (stereo unspecified)	1	0%	-10%[57.5 µM]	0%	11µM*	7%	·	·	·
COC(=O)C1=C(C)NC(=S)NC1c1ccc(N(CCCl)CCCl)cc1Cl (stereo unspecified)	2	13%	-28%	1%	-5%	?	5	2%	11µM*
CCC[N+]12CCC(CC1)C(C(O)(c1ccccc1)c1ccccc1)C2 (stereo unspecified)	-2	2%	i	0%	0%	2%	·	·	·
CN(C(=O)CN1CC=C(c2ccccc2)CC1)C1CCS(=O)(=O)C1 (stereo unspecified)	6	·	·	·	·	·	·	·	·
COc1ccc(CNC(C)Cc2ccccc2)cc1 (stereo unspecified)	3	·	·	·	·	·	·	·	·
CCOc1ccccc1Oc1coc2cc(OC(=O)c3ccco3)ccc2c1=O	-13	-7%	?	-6%	?	?	-9	1%	28µM*
O=c1[nH]c(O)c(/C=C2/C=CC(c3cc(Cl)ccc3Cl)=N2)c(=O)[nH]1	-6	?	-4%	-17%	-2%	29µM*	3	45µM*	11µM*
CC(=O)[C@H]1CC[C@H]2[C@@H]3CC=C4C[C@@H](OS(=O)(=O)O)CC[C@]4(C)[C@H]3CC[C@]12C	0	0%	-2%	-2%	0%	40µM*	10	-2%	40µM*
COc1ccc(-c2c3c(=O)n(C)c(=O)n(C)c3c3n2-c2ccccc2NC3c2ccccc2OC)cc1 (stereo unspecified)	1	2%	-17%	-3%	5%	45µM*	0	3%	6.3µM*
CCOc1ccccc1Oc1coc2cc(OC(=O)N(C)C)ccc2c1=O	-2	0%	-17%	-1%	4%	2%	·	·	·
Cc1ccc(S(=O)(=O)N2Cc3ccccc3-n3nncc3C2)cc1	-12	6%	i	1%	0%	1%[38.3 µM]	·	·	·
CCOc1ccccc1NC(=O)c1cn(CC)c2ccccc12	-4	·	·	·	·	·	·	·	·
CC(C)CN(CC(C)C)c1ccc(C=C2C(=O)NC(=S)NC2=O)cc1[N+](=O)[O-]	-8	-13%	-24%	-9%	?	?	-3	-2%	40µM*
Clc1ccc(C(c2ccc(Cl)cc2)n2cc[n+](CC(OCc3ccc(Cl)cc3Cl)c3ccc(Cl)cc3Cl)c2)cc1 (stereo unspecified)	-8	6%	-26%	5%	-1%	18µM*	-8	?	7.9µM*
Cc1nc2cc(C(F)(F)F)ccc2n1C1CCN(Cc2nnnn2Cc2ccc3c(c2)OCO3)CC1	-3	2%	-13%[57.5 µM]	-2%	-2%	?	-4	14%	16µM*
CCOc1ccc(C2CC(c3c(O)n(C)c(=O)n(C)c3=O)=NN2)cc1 (stereo unspecified)	-7	6%	i	1%	0%	20%	·	·	·
O=S(=O)(F)CCS(=O)(=O)c1ccc(Cl)cc1	2	·	·	·	·	·	·	·	·
Cc1ccc(C[n+]2c(-c3ccc(C)cc3)cc(-c3ccc(C)cc3)cc2-c2ccc(C)cc2)cc1	-1	0%	-48%	3%	-1%	40µM*	0	12%	22µM*
CCN(CC)CCOC(=O)C(O)(c1ccccc1)c1ccccc1	3	-3%	i	-5%	-1%	25%	·	·	·
CCOCCCNC1CC(C)CC(C)(C)C1 (stereo unspecified)	-7	·	·	·	·	·	·	·	·
Cc1[nH]nc2c1C(c1ccc3c(c1)OCO3)SCC(=O)N2 (stereo unspecified)	-20	·	·	·	·	·	·	·	·
Cc1nn(-c2ccccc2)c(Cl)c1C1C(C#N)=C(N)Oc2c1c(=O)oc1ccccc21 (stereo unspecified)	-7	-10%	i	-13%	1%	-5%	·	·	·

From PubChem BioAssay
